In PubChem BioAssay (NCI):
This is part of a sample that, as a whole, favours compounds with a hit. Of some 83,000 tested, about 20% had one in any assay.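 Testing used 96-well plates and a 48-hour single-concentration exposure. Example: -40 means 40% of the starting cells died.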 Values without a mark were called inactive. The source made the active and inactive calls. How the source made its calls: active means growth percent below 10; inactive means the rest.

Experiments:
Test in all cases: NCI-60 one-dose screen, 48 h (100 = growth as untreated, 0 = no growth, -100 = all killed)
DU-145 prostate = settings: 10 µM unless noted
K-562 leukemia = settings: 10 µM unless noted
MALME-3M melanoma = settings: 10 µM unless noted
RXF 393 renal = settings: 10 µM unless noted
SF-268 CNS = settings: 10 µM unless noted
SF-295 CNS = settings: 10 µM unless noted
SF-539 CNS = settings: 10 µM unless noted
UACC-257 melanoma = settings: 10 µM unless noted
M14 melanoma = settings: 10 µM unless noted
HCT-15 colon = settings: 10 µM unless noted
HT29 colon = settings: 10 µM unless noted
SNB-19 CNS = settings: 10 µM unless noted
U251 CNS = settings: 10 µM unless noted
PC-3 prostate = settings: 10 µM unless noted
SK-MEL-5 melanoma = settings: 10 µM unless noted
UACC-62 melanoma = settings: 10 µM unless noted
SK-MEL-28 melanoma = settings: 10 µM unless noted
SNB-75 CNS = settings: 10 µM unless noted
MDA-MB-231 breast = settings: 10 µM unless noted
LOX IMVI melanoma = settings: 10 µM

| SMILES | growth (DU-145 prostate) | growth (K-562 leukemia) | growth (MALME-3M melanoma) | growth (RXF 393 renal) | growth (SF-268 CNS) | growth (SF-295 CNS) | growth (SF-539 CNS) | growth (UACC-257 melanoma) | growth (M14 melanoma) | growth (HCT-15 colon) | growth (HT29 colon) | growth (SNB-19 CNS) | growth (U251 CNS) | growth (PC-3 prostate) | growth (SK-MEL-5 melanoma) | growth (UACC-62 melanoma) | growth (SK-MEL-28 melanoma) | growth (SNB-75 CNS) | growth (MDA-MB-231 breast) | growth (LOX IMVI melanoma) |
| --- | --- | --- | --- | --- | --- | --- | --- | --- | --- | --- | --- | --- | --- | --- | --- | --- | --- | --- | --- | --- |
| Cn1nc(C(F)(F)F)cc1-c1cc(Cl)c(COc2ccc(Cl)cc2)c(-c2ccc(Cl)c(C(F)(F)F)c2)c1O | 8.66% (active) | 1.2% (active) | -52.4% (active) | -47.7% (active) | -0.375% (active) | -70.8% (active) | -77.9% (active) | -31.4% (active) | -67% (active) | -39.5% (active) | 6.65% (active) | -11.5% (active) | -24.8% (active) | -12.3% (active) | -74.4% (active) | -86.1% (active) | -48.8% (active) | – | – | – |
| N#Cc1c(-c2cccc(Cl)c2Cl)cc(-c2ccc3ccccc3c2)[nH]c1=O | 75.8% | 91.2% | 66% | 60.9% | 71.8% | 31.8% | 79.7% | 94.2% | 32.5% | 69.6% | 121% | 39.2% | 6.58% (active) | 44.4% | 85.7% | – | 92.8% | -12.7% (active) | – | – |
| N#Cc1c(-c2ccc(Br)cc2)nc2n[nH]c(-c3ccc(Br)cc3)c2c1-c1ccc(F)cc1 | 116% | 76.4% | 86.2% | 102% | 129% | 98.9% | 97.4% | 103% | 97.7% | 98.6% | 87.9% | 102% | 96.7% | 89% | 95.1% | 87% | 102% | – | – | – |
| COc1cc(-c2ccc(/C=N/NC(=O)c3[nH]c4ccc(Br)cc4c3-c3ccccc3)o2)cc(OC)c1OC | 81.1% | 85.6% | 95.4% | 88.7% | 59% | 56.6% | -13.1% (active) | 92.1% | 74.9% | 69.2% | 96.4% | 52.4% | 40.6% | 68.8% | 92.2% | – | 86.8% | 74.4% | – | – |
| CN1CCN(c2ccc3c(c2)nc(NNC(=O)c2cnccn2)c2cccn23)CC1 | -9.7% (active) | – | -24.5% (active) | -65.1% (active) | 10.6% | -81.3% (active) | -41.3% (active) | -48.6% (active) | -78.1% (active) | -51% (active) | 6.95% (active) | 20% | -19.1% (active) | 11.7% | – | -17.9% (active) | -15% (active) | 28.7% | -35.1% (active) | -43.8% (active) |
| N#Cc1c(-c2cccc(O)c2O)cc(-c2ccc3ccccc3c2)[nH]c1=O | 57% | 67.1% | 59.1% | 39.3% | 58.6% | 83.6% | 28.8% | 99.9% | 65.1% | 52.8% | 98.2% | 41.1% | 40.2% | 67.5% | 45.9% | – | 45.7% | -6.63% (active) | – | – |
| COc1ccc(-c2nnc3ccc(N/N=C/c4ccc(C)cc4)nn23)cc1 | 39.1% | – | 91.3% | 62.2% | 59.1% | 56.9% | 61.3% | 106% | 83.5% | 50% | 82.6% | 92.6% | 44.9% | 72.2% | – | 88.9% | 93.6% | -38.6% (active) | 65.4% | 23.7% |
| N#Cc1c(-c2cccnc2)cc(-c2ccc3ccccc3c2)[nH]c1=O | 80.2% | 86.6% | 94.8% | 50.6% | 71.7% | 71.4% | 7.22% (active) | 105% | 116% | 80.7% | 111% | 66.1% | 77.7% | 95.5% | 78.2% | 93.8% | 104% | – | – | – |
| O=C1Nc2cc(Cl)ccc2/C1=C/c1cccc(OCc2ccccn2)c1 | 9.98% (active) | 4.79% (active) | 36.4% | -3.29% (active) | 13.1% | 13.6% | -48.2% (active) | 44.4% | -9.46% (active) | 7.16% (active) | 0.146% (active) | 20.5% | -17.4% (active) | 20.1% | 6.08% (active) | 5.17% (active) | 39.5% | – | – | – |
| CCOc1ccc(-c2c(C#N)c(-c3ccc(Cl)cc3)nc3n[nH]c(-c4ccc(Cl)cc4)c23)cc1OC | 64.9% | 9.47% (active) | 46.7% | 47.4% | 72.9% | 75.7% | 62.6% | 54.4% | 60% | 19.6% | 34.2% | 77% | 62.9% | 28% | 28.2% | 68.5% | 60.2% | – | – | – |
